In PubChem BioAssay (NCATS):
Inconclusive results are not listed. Where a call stands in place of a potency, no number is given. Activity calls are given as the source filed them. Calls follow the shape of the dose curve; as a rule, active = well fitted curve in the direction sought with a large enough effect; inconclusive = small, poorly fitted or top-dose-only effect, or another doubt; inactive = no such curve, though single readings can be large; an effect the other way counts as inactive or inconclusive. Starred links: 1 amine or outer side, 2 acyl side, 3 side chain; linkers in the order of their positions; H or OH if unused. Positions of bridges follow the written chain, without caps; N, C: chain ends. Non-standard residues stand in square brackets, D forms with d. Residues, ends and D or L forms follow the SMILES beside them. Chains are numbered I, II in the order given. Actinocin(9to1) = Cc1c2oc3c(C)ccc(C(=O)[*:1])c3nc-2c(C(=O)[*:2])c(N)c1=O; NMeV = CN[CH](C(=O)O)C(C)C; Sar = CNCC(=O)O

Key:
[1] = qHTS of pediatric cancer cell lines to identify multiple opportunities for drug repurposing: Primary screen for NB-EBc1 cells (AID 1347095); also: potency is read from the fitted curve at half-maximal effect
Outline: (§1)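 Readout: CellTiter-Glo luminescence, 48 h treatment. Controls DMSO (neutral) and bortezomib 2.3 µM final (positive). Potency and efficacy taken from primary-screen concentration-response curves.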

[2] = qHTS of pediatric cancer cell lines to identify multiple opportunities for drug repurposing: Primary screen for U-2 OS cells (AID 1347096); also: nearly all actives have a fitted effect of over 50% in size; also: potency is read from the fitted curve at half-maximal effect
Outline: (§2)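 Cells (500-1,000/well) in growth media were settled 5 h at 37 degrees C, then given compounds for 48 h. Viability was read as CellTiter-Glo luminescence. Primary runs used MIPE at 11 points (0.78 nM-46 µM) and NPC at 8 points (0.59 nM-46 µM); follow-ups used 11 points.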

[3] = qHTS of pediatric cancer cell lines to identify multiple opportunities for drug repurposing: Primary screen for Saos-2 cells (AID 1347097); also: nearly all actives have a fitted effect of over 40% in size; also: potency is read from the fitted curve at half-maximal effect
Outline: as §1

[4] = qHTS of pediatric cancer cell lines to identify multiple opportunities for drug repurposing: Primary screen for LAN-5 cells (AID 1347100); also: potency is read from the fitted curve at half-maximal effect
Outline: as §2

[5] = qHTS of pediatric cancer cell lines to identify multiple opportunities for drug repurposing: Primary screen for BT-12 cells (AID 1347101); also: nearly all actives have a fitted effect of over 25% in size; also: potency is read from the fitted curve at half-maximal effect
Outline: (§3)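 Cells (500-1,000/well) rested 5 h, then received compounds for 48 h; metabolically active cells were measured by CellTiter-Glo luminescence. Final concentrations spanned up to 46 µM (MIPE, 11-point) or 0.59 nM-46 µM (NPC, 8-point) in primary screens, 11-point in follow-ups.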

[6] = qHTS of pediatric cancer cell lines to identify multiple opportunities for drug repurposing: Primary screen for Rh18 cells (AID 1347102); also: nearly all actives have a fitted effect of over 65% in size; also: potency is read from the fitted curve at half-maximal effect
Outline: as §2

[7] = qHTS of pediatric cancer cell lines to identify multiple opportunities for drug repurposing: Primary screen for RD cells (AID 1347104); also: nearly all actives have a fitted effect of over 55% in size; also: potency is read from the fitted curve at half-maximal effect
Outline: as §1

[8] = qHTS of pediatric cancer cell lines to identify multiple opportunities for drug repurposing: Primary screen for MG 63 (6-TG R) cells (AID 1347105); also: nearly all actives have a fitted effect of over 50% in size; also: potency is read from the fitted curve at half-maximal effect
Outline: as §1

[9] = qHTS of pediatric cancer cell lines to identify multiple opportunities for drug repurposing: Primary screen for control Hh wild type fibroblast cells (AID 1347106);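 also: series mostly up to about 46 µM; a drop in luminescence marks cytotoxicity and a rise apparent proliferation; nearly all actives have a fitted effect of over 55% in size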
Outline: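 Viability after 48 h compound treatment at 37C, 500-1,000 cells/well, read as ATP luminescence with CellTiter-Glo. Primary screens used 11-point (MIPE, 0.78 nM-46 µM) or 8-point (NPC, 0.59 nM-46 µM) final concentrations; follow-up screens used 11-point dilutions.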

[10] = qHTS of pediatric cancer cell lines to identify multiple opportunities for drug repurposing: Primary screen for Rh30 cells (AID 1347107); also: series mostly up to about 46 µM; nearly all actives have a fitted effect of over 75% in size
Outline: as §2

[11] = qHTS of pediatric cancer cell lines to identify multiple opportunities for drug repurposing: Primary screen for Rh41 cells (AID 1347108);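 also: series mostly up to about 46 µM; luminescence drop marks cytotoxic hits; nearly all actives have a fitted effect of over 70% in size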
Outline: as §1

[12] = qHTS of pediatric cancer cell lines to identify multiple opportunities for drug repurposing: Confirmatory screen for NB1643 cells (AID 1347109); also: nearly all actives have a fitted effect of over 45% in size; also: potency is read from the fitted curve at half-maximal effect
Outline: as §2

[13] = qHTS of pediatric cancer cell lines to identify multiple opportunities for drug repurposing: Confirmatory screen for A673 cells (AID 1347110);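 also: cells exposed to compound for 48 h before the viability read; nearly all actives have a fitted effect of over 65% in size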; also: potency is read from the fitted curve at half-maximal effect
Outline: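 Cells plated at 500-1,000/well were treated five hours later with multi-point dilutions up to 46 µM final. After two days, CellTiter-Glo was added and luminescence read.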

[14] = qHTS of pediatric cancer cell lines to identify multiple opportunities for drug repurposing: Confirmatory screen for SK-N-MC cells (AID 1347111);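 also: cells exposed to compound for 48 h before the readout; nearly all actives have a fitted effect of over 70% in size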; also: potency is read from the fitted curve at half-maximal effect
Outline: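 Metabolically active cells were quantified by ATP-dependent luminescence (CellTiter-Glo, 15 min at room temperature) following 48 h treatment. Cells had been plated at 500-1,000 per well and settled for 5 h beforehand.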

[15] = qHTS of pediatric cancer cell lines to identify multiple opportunities for drug repurposing: Confirmatory screen for LAN-5 cells (AID 1347113); also: nearly all actives have a fitted effect of over 65% in size; also: potency is read from the fitted curve at half-maximal effect
Outline: as §2

[16] = qHTS of pediatric cancer cell lines to identify multiple opportunities for drug repurposing: Primary screen for SK-N-SH cells (AID 1347098); also: nearly all actives have a fitted effect of over 65% in size; also: potency is read from the fitted curve at half-maximal effect
Outline: as §3

[17] = qHTS of pediatric cancer cell lines to identify multiple opportunities for drug repurposing: Primary screen for NB1643 cells (AID 1347099); also: nearly all actives have a fitted effect of over 50% in size; also: potency is read from the fitted curve at half-maximal effect
Outline: as §1

[18] = qHTS of pediatric cancer cell lines to identify multiple opportunities for drug repurposing: Primary screen for OHS-50 cells (AID 1347103); also: nearly all actives have a fitted effect of over 40% in size; also: potency is read from the fitted curve at half-maximal effect
Outline: as §3

[19] = qHTS of pediatric cancer cell lines to identify multiple opportunities for drug repurposing: Confirmatory screen for BT-12 cells (AID 1347112); also: nearly all actives have a fitted effect of over 55% in size; also: potency is read from the fitted curve at half-maximal effect
Outline: as §2

Structure (SMILES): COC(=O)[C@@H]1[C@H]2C[C@@H]3c4[nH]c5ccccc5c4CCN3C[C@@H]2CC[C@@H]1O
- Potency [1]: inactive
- Potency [2]: inactive
- Potency [3]: inactive
- Potency [4]: inactive
- Potency [5]: inactive
- Potency [6]: inactive
- Potency [7]: inactive
- Potency [8]: inactive
- Potency [9]: inactive
- Potency [10]: inactive
- Potency [11]: inactive
- Potency [12]: inactive
- Potency [13]: inactive
- Potency [14]: inactive
- Potency [15]: inactive

Structure (SMILES): CC(=O)N[C@H]1[C@@H]([C@H](O)[C@H](O)CO)OC(C(=O)O)=C[C@@H]1N=C(N)N
- Potency [1]: inactive
- Potency [2]: inactive
- Potency [3]: inactive
- Potency [16]: inactive
- Potency [17]: inactive
- Potency [5]: inactive
- Potency [6]: inactive
- Potency [7]: inactive
- Potency [8]: inactive
- Potency [9]: inactive
- Potency [10]: inactive
- Potency [11]: inactive

Structure (SMILES): Nc1cccc2c1C(=O)N(C1CCC(=O)NC1=O)C2=O (configuration not stated)
- Potency [1]: inactive
- Potency [2]: inactive
- Potency [16]: inactive
- Potency [17]: inactive
- Potency [6]: inactive
- Potency [18]: inactive
- Potency [7]: inactive
- Potency [8]: inactive
- Potency [9]: inactive
- Potency [10]: inactive

Structure (SMILES): CC(O)(C#Cc1ccc2c(c1)N(c1nc(N)ncc1Cl)CC2)c1nccs1 (configuration not stated)
- Potency [1]: inactive
- Potency [2]: inactive
- Potency [16]: 21500 nM (active)
- Potency [17]: 16600 nM (active)
- Potency [6]: inactive
- Potency [18]: 24300 nM (active)
- Potency [7]: 18700 nM (active)
- Potency [8]: 9350 nM (active)
- Potency [9]: inactive
- Potency [10]: inactive
- Potency [11]: inactive

Structure (SMILES): COc1cc(C)c(C=CC(C)=CC=CC(C)=CC(=O)O)c(C)c1C
- Potency [1]: inactive
- Potency [2]: inactive
- Potency [3]: inactive
- Potency [16]: inactive
- Potency [6]: inactive
- Potency [18]: 1720 nM (active)
- Potency [7]: inactive
- Potency [9]: inactive

Structure (SMILES): C[C@@]12C(=O)OC(=O)[C@@]1(C)C1CCC2O1
- Potency [1]: 2350 nM (active)
- Potency [2]: inactive
- Potency [3]: 2960 nM (active)
- Potency [16]: 3830 nM (active)
- Potency [17]: 1480 nM (active)
- Potency [5]: 8630 nM (active)
- Potency [6]: 1870 nM (active)
- Potency [18]: 2430 nM (active)
- Potency [7]: 5900 nM (active)
- Potency [8]: 1870 nM (active)
- Potency [12]: 3290 nM (active)
- Potency [14]: 6570 nM (active)

Structure (SMILES): N#CC(=Cc1ccc(O)c(O)c1)C(=O)NCc1ccccc1
- Potency [1]: 23500 nM (active)
- Potency [2]: inactive
- Potency [6]: inactive
- Potency [9]: inactive

Structure (SMILES): CON=C(C(=O)N[C@@H]1C(=O)N2C(C(=O)O)=C(CSC(=O)c3ccco3)CS[C@H]12)c1csc(N)n1
- Potency [1]: inactive
- Potency [2]: inactive
- Potency [3]: inactive
- Potency [16]: 13600 nM (active)
- Potency [4]: inactive
- Potency [5]: inactive
- Potency [6]: inactive
- Potency [18]: inactive
- Potency [7]: inactive
- Potency [8]: inactive
- Potency [9]: inactive
- Potency [11]: inactive

Structure (SMILES): Cc1cn([C@@H]2O[C@H](CO)[C@@H](O)[C@H]2F)c(=O)[nH]c1=O
- Potency [1]: inactive
- Potency [2]: inactive
- Potency [3]: inactive
- Potency [16]: inactive
- Potency [4]: inactive
- Potency [5]: inactive
- Potency [6]: inactive
- Potency [18]: inactive
- Potency [7]: inactive
- Potency [8]: inactive
- Potency [9]: inactive
- Potency [10]: inactive
- Potency [11]: inactive

Structure (SMILES): COc1cc2c(cc1O)CCC1C2CC[C@@]2(C)C1CC[C@@H]2O (some centres not stated)
- Potency [1]: 526 nM (active)
- Potency [2]: inactive
- Potency [3]: 1050 nM (active)
- Potency [4]: inactive
- Potency [18]: 7690 nM (active)
- Potency [9]: inactive
- Potency [10]: inactive

Structure (SMILES): CS[C@H]1SC[C@@H]2C(=O)N(C)[C@H](C(C)C)C(=O)OC[C@H](NC(=O)c3cnc4ccccc4n3)C(=O)N[C@H](C)C(=O)N(C)[C@@H]1C(=O)N(C)[C@H](C(C)C)C(=O)OC[C@H](NC(=O)c1cnc3ccccc3n1)C(=O)N[C@H](C)C(=O)N2C
- Potency [1]: inactive
- Potency [2]: 9.3 nM (active)
- Potency [3]: 41.8 nM (active)
- Potency [16]: 4.8 nM (active)
- Potency [17]: inactive
- Potency [4]: inactive
- Potency [5]: 5.4 nM (active)
- Potency [18]: 12.2 nM (active)
- Potency [7]: 3 nM (active)
- Potency [8]: 18.7 nM (active)
- Potency [10]: inactive
- Potency [12]: inactive
- Potency [13]: 5.9 nM (active)
- Potency [14]: 13100 nM (active)
- Potency [15]: inactive

Structure (SMILES): C[C@@H]1C(=O)O[C@H]2CC34[C@H]5C[C@@H](C(C)(C)C)C36[C@H](OC(=O)[C@@H]6O)O[C@@]4(C(=O)O5)[C@]21O (some centres not stated)
- Potency [1]: inactive
- Potency [2]: inactive
- Potency [4]: 13200 nM (active)
- Potency [7]: inactive
- Potency [8]: inactive
- Potency [9]: inactive
- Potency [10]: inactive

Structure (SMILES): Cc1c2oc3c(C)ccc(C(=O)NC4C(=O)NC(C(C)C)C(=O)N5CCCC5C(=O)N(C)CC(=O)N(C)C(C(C)C)C(=O)OC4C)c3nc-2c(C(=O)NC2C(=O)NC(C(C)C)C(=O)N3CCCC3C(=O)N(C)CC(=O)N(C)C(C(C)C)C(=O)OC2C)c(N)c1=O (configuration not stated) (I: TVP[Sar][NMeV] / II: TVP[Sar][NMeV]; ester I:1-I:C, II:1-II:C; linker I:N-II:N via Actinocin(9to1); configuration not given here)
- Potency [1]: inactive
- Potency [2]: 1 nM (active)
- Potency [3]: 1 nM (active)
- Potency [16]: 1 nM (active)
- Potency [5]: 1 nM (active)
- Potency [6]: 1870 nM (active)
- Potency [18]: 1 nM (active)
- Potency [7]: 1 nM (active)
- Potency [10]: inactive
- Potency [12]: inactive
- Potency [13]: 14.7 nM (active)
- Potency [14]: 7.4 nM (active)
- Potency [19]: 29.3 nM (active)
- Potency [15]: 2.3 nM (active)

Structure (SMILES): O=C(NCc1ccccc1)[C@H](Cc1ccccc1)NC(=O)[C@@H]1O[C@@H]1C(=O)NCCc1ccc(O)cc1
- Potency [1]: inactive
- Potency [2]: inactive
- Potency [3]: 23500 nM (active)
- Potency [16]: 21500 nM (active)
- Potency [4]: inactive
- Potency [5]: inactive
- Potency [8]: inactive
- Potency [9]: inactive
- Potency [10]: inactive
- Potency [11]: inactive
- Potency [13]: 10400 nM (active)
- Potency [19]: inactive
